The campaign covered roughly 68,000 compounds. About 2,700 (4%) showed an effect of 50% or more. The entries come from a sample that favours strong results as a whole.
Tested on: Plasmodium berghei
Assay: Screen against P. berghei liver stage (PbLuc), transformed with Luciferase, at 2uM
Type: functional, HepG2
Conditions: tested at 2 uM

`Cc1ccc(CN(C(=O)NCC2CCS(=O)(=O)C2)C2CC2)o1` (stereo not drawn) was tested. Which INHIBITION did it give?
Its INHIBITION is 26.39%.

With `Cc1ccccc1OCCCC(=O)N1CCCC(n2cncn2)C1` (stereo not drawn) as the compound, how does the INHIBITION read?
The INHIBITION was 39.54%.

Which INHIBITION does the source give for `O=C(C1CCC1)N1CCN(Cc2ccc(F)cc2)[C@H]2CS(=O)(=O)C[C@H]21` here?
Its INHIBITION is 5.17%.

Which INHIBITION does the source give for `Cc1noc(C)c1C(=O)N1C[C@@H]2CC[C@H]1CN(c1cnccn1)C2` here?
Its INHIBITION is 20.32%.

Which INHIBITION does the source give for `Fc1ccccc1Cn1c(C2CCNCC2)cc2cccnc21` here?
Its INHIBITION is -23.54%.

With `COC(=O)CC(NC(=O)CCn1cccn1)c1ccc(C)cc1` (stereo not drawn) as the compound, how does the INHIBITION read?
The INHIBITION was 60.13%.

Which INHIBITION does the source give for `Cn1cc(C(=O)CC2CCCN2C(=O)c2ccncc2F)cn1` (stereo not drawn) here?
The INHIBITION was -5.09%.

Which INHIBITION does the source give for `CN(C)CCNC(=O)c1cc(-c2cnc(N3CCCC3)nc2)cn1C` here?
Its INHIBITION is 9.79%.

Which INHIBITION does the source give for `CC(C(=O)NCCOc1ccccc1)n1cncn1` (stereo not drawn) here?
The INHIBITION was 26.76%.

`COCCN1C[C@@H]2CN(Cc3cccc(C)n3)C[C@@H]2C1=O` was tested. Which INHIBITION did it give?
The INHIBITION was 39.92%.

How did the INHIBITION turn out when `COc1c(CNC2CCC(O)CC2)c(C(C)C)nn1C` (stereo not drawn) was run?
Its INHIBITION is 11.2%.

Which INHIBITION does the source give for `CN(Cc1ccco1)C[C@H]1OC[C@@H]2CN(c3ncc(F)cn3)CC[C@@H]21` here?
Its INHIBITION is 17.89%.

For `CC(C)Oc1ccc(C(=O)N2CC[C@H](O)[C@@H](n3ccnc3)CC2)cc1`, which INHIBITION is on record?
The INHIBITION was 52.69%.

`Nc1cc(N2CCC(c3cc(Cc4ccccc4)n[nH]3)CC2)ccn1` was tested. Which INHIBITION did it give?
Its INHIBITION is 60.35%.

Which INHIBITION does the source give for `Cc1nc(C)c(C(=O)Nc2cccc(CN3CCC(CO)CC3)c2)o1` here?
The INHIBITION was -8.84%.

With `Cc1nn(CC(=O)Nc2cccc(F)c2)c(N)c1C#N` as the compound, how does the INHIBITION read?
Its INHIBITION is -33.61%.

With `Cc1nccn1-c1ccc(C(C)Nc2cnn(C)c(=O)c2Cl)cc1` (stereo not drawn) as the compound, how does the INHIBITION read?
Its INHIBITION is 39.58%.

How did the INHIBITION turn out when `Cn1cc(CN(C/C=C/c2ccccc2)C2CC2)cn1` was run?
The INHIBITION was -17.37%.

How did the INHIBITION turn out when `CC(CNC(=O)N1CCN(CC(F)F)CC1)Cc1cccs1` (stereo not drawn) was run?
The INHIBITION was -47.2%.

How did the INHIBITION turn out when `Cn1c(C(F)(F)F)nn(CCNC(=O)Nc2ccccc2Cl)c1=O` was run?
Its INHIBITION is 64.74%.

With `COCCn1c2c(ccc1=O)CCN(C(=O)CC1CC1)CC2` as the compound, how does the INHIBITION read?
Its INHIBITION is -13.68%.

How did the INHIBITION turn out when `Cc1[nH]c2c(C)ccc(C)c2c1CC(=O)NCC(O)c1cccnc1` (stereo not drawn) was run?
The INHIBITION was 31.65%.

With `COc1ccnc(CN2CCCC(CCc3ccc(F)cc3)C2)c1OC` (stereo not drawn) as the compound, how does the INHIBITION read?
Its INHIBITION is 58.03%.

With `COCCN1CCCC2(CCN(c3ncnc(C)c3C)C2)C1=O` (stereo not drawn) as the compound, how does the INHIBITION read?
The INHIBITION was 24.05%.

How did the INHIBITION turn out when `COCCN1CCN(c2nc(O)cc(Cc3ccccc3F)n2)CC1` was run?
The INHIBITION was -35.66%.

`CN(C)c1ccc(C(=O)N2CCCC(n3cccn3)C2)nn1` (stereo not drawn) was tested. Which INHIBITION did it give?
Its INHIBITION is 37.68%.

For `CN(C)CC(=O)NC1CC(C)(C)Cc2nc(C(C)(C)C)ncc21` (stereo not drawn), which INHIBITION is on record?
Its INHIBITION is 68.39%.

Which INHIBITION does the source give for `COc1nn(C)c2c1CCCN(C(=O)c1ccc(C)c(F)c1)C2` here?
Its INHIBITION is -128.25%.

For `Cc1nn(C)c(Cl)c1CNCc1ccc(OCC(N)=O)cc1`, which INHIBITION is on record?
The INHIBITION was -5.1%.

How did the INHIBITION turn out when `Cn1cc(Br)c(=O)c(NS(=O)(=O)c2ccc(Cl)cc2)c1` was run?
The INHIBITION was 4.67%.

For `Cc1cccc(N(CCC(N)=O)CC(=O)Nc2cc(Cl)ccc2Cl)c1`, which INHIBITION is on record?
The INHIBITION was -10.14%.

`CC(C)c1nc(CS(=O)(=O)Cc2noc(C3CC3)n2)cs1` was tested. Which INHIBITION did it give?
Its INHIBITION is 53.12%.

Which INHIBITION does the source give for `CNC(=O)CS(=O)(=O)Cc1ccc(OC)c(F)c1` here?
The INHIBITION was 69.67%.

For `CC(C)(C)c1coc([C@@H]2COCCN2Cc2ccccc2)n1`, which INHIBITION is on record?
The INHIBITION was 18.4%.

How did the INHIBITION turn out when `Cc1nc(CN(Cc2cccnc2)Cc2ccsc2)c[nH]1` was run?
Its INHIBITION is 2.76%.

For `OC1CCCN(CCNc2ncc(Cl)cc2F)C1` (stereo not drawn), which INHIBITION is on record?
Its INHIBITION is -23.46%.

For `CCc1noc(C(C)N2CCN(c3ccc(C#N)cn3)CC2)n1` (stereo not drawn), which INHIBITION is on record?
The INHIBITION was -30.71%.

With `Cc1ccccc1CC(=O)N[C@@H]1CCC[C@@H](N2CCNC(=O)C2)[C@@H]1O` as the compound, how does the INHIBITION read?
Its INHIBITION is 29.06%.

For `O=C(NCC1CC1)C1CCC2(CCN(C(=O)c3cccnc3)CC2)O1` (stereo not drawn), which INHIBITION is on record?
The INHIBITION was 22.71%.

For `c1cnn(Cc2ccc(CN3CCC4(CCCNC4)C3)cc2)c1` (stereo not drawn), which INHIBITION is on record?
Its INHIBITION is 0.49%.

With `CCO[C@H]1CCN(S(=O)(=O)c2cn(C)cn2)[C@H]1Cc1ccccc1` as the compound, how does the INHIBITION read?
The INHIBITION was -40.45%.

`Cc1ccc(CN2CC3(CCN(C(=O)C4CC4)CC3)CC2C(=O)O)o1` (stereo not drawn) was tested. Which INHIBITION did it give?
Its INHIBITION is 15.46%.

How did the INHIBITION turn out when `CCn1cnnc1C1CCN(C(=O)c2ccccc2OC)CC1` was run?
The INHIBITION was -45.23%.

For `Cn1ccnc1CN1CCOC(Cn2cccn2)C1` (stereo not drawn), which INHIBITION is on record?
Its INHIBITION is 7.01%.

How did the INHIBITION turn out when `Cc1nccc(C(=O)N2CCCN(Cc3cnn(C(C)C)c3)CC2)n1` was run?
Its INHIBITION is 16.6%.

With `O=C(c1ccc(-n2cnnc2)cc1)N1CCCC(n2ccnc2)C1` (stereo not drawn) as the compound, how does the INHIBITION read?
Its INHIBITION is 56.02%.

How did the INHIBITION turn out when `Cc1cc(CN2C[C@@H]3COC[C@]3(COCc3csc(C)n3)C2)no1` was run?
The INHIBITION was 1.74%.

Which INHIBITION does the source give for `CCc1cc(CNC(=O)N2Cc3ccccc3N(C)CC2C)[nH]n1` (stereo not drawn) here?
Its INHIBITION is -19.7%.

For `CN(CC1CCCCO1)S(=O)(=O)c1cccc(C(=O)N2CCOCC2)c1` (stereo not drawn), which INHIBITION is on record?
The INHIBITION was -40.47%.

For `Cc1cnn(CC(C)NCc2nc(-c3ccoc3)no2)c1` (stereo not drawn), which INHIBITION is on record?
Its INHIBITION is 59.68%.

`CC(C)Oc1ccc(CSc2nnc(CN3CCCC3=O)o2)cc1` was tested. Which INHIBITION did it give?
Its INHIBITION is 0.63%.

For `COc1cccc(-c2noc(C3CCN(Cc4ccccc4C)C3)n2)c1` (stereo not drawn), which INHIBITION is on record?
The INHIBITION was 3.97%.

`Cn1c(CN2CCCCC2)nnc1C1CCN(c2nccc(N)n2)CC1` was tested. Which INHIBITION did it give?
Its INHIBITION is 21.2%.

`CC(C)CN1CCc2[nH]cnc2C12CCN(C(=O)c1ccnn1C)CC2` was tested. Which INHIBITION did it give?
The INHIBITION was 29.19%.

`Cc1nn(C2CCCCC2)c2nc(C(C)(C)CN3CCOCC3)[nH]c12` was tested. Which INHIBITION did it give?
The INHIBITION was 48.54%.

How did the INHIBITION turn out when `CC(C)n1nc2c(cc1=O)CN(c1ncnc3sccc13)CC2` was run?
Its INHIBITION is -35.16%.

`O=C(NC[C@H]1C[C@@H]2CN(C(=O)c3ccco3)C[C@@H]2O1)c1ccsc1` was tested. Which INHIBITION did it give?
The INHIBITION was 34.93%.

With `CCn1cc(CN2C[C@@H]3CCCN3C[C@H]2CCSC)cn1` as the compound, how does the INHIBITION read?
The INHIBITION was -25.95%.

Which INHIBITION does the source give for `CCC(c1nc(CC(C)C)nn1-c1ccccn1)n1cccn1` (stereo not drawn) here?
Its INHIBITION is -72.12%.

For `Nc1nccnc1C1CN(C(=O)c2ccc3c(c2)OCO3)CCO1` (stereo not drawn), which INHIBITION is on record?
The INHIBITION was 50.32%.

How did the INHIBITION turn out when `COCCN1CCOCC12CCN(C(=O)c1ccncc1)CC2` was run?
The INHIBITION was -41.59%.

How did the INHIBITION turn out when `O=C1CO[C@H]2CN(S(=O)(=O)c3ccccc3)C[C@H]2N1c1ccccc1` was run?
Its INHIBITION is 53.27%.

`Cc1noc(C)c1CN1CCN(C(C)c2nc(C3CC3)no2)CC1` (stereo not drawn) was tested. Which INHIBITION did it give?
The INHIBITION was 33.22%.

For `CC(=O)NC(Cc1c[nH]c2cc(F)ccc12)C(=O)Nc1nonc1C` (stereo not drawn), which INHIBITION is on record?
Its INHIBITION is 46.43%.

For `CCN1CC2(CCOCC2)c2cc(NS(=O)(=O)CC)ccc21`, which INHIBITION is on record?
The INHIBITION was 16.33%.

For `COc1cccc(CC(=O)N2CC[C@@H]3[C@H](CC2)N(C)CCS3(=O)=O)c1`, which INHIBITION is on record?
Its INHIBITION is 4.38%.

With `COc1ccc(OC)c(-n2nnnc2SCC2CCCCO2)c1` (stereo not drawn) as the compound, how does the INHIBITION read?
Its INHIBITION is -10.78%.

For `CN(Cc1ccccn1)C(C(=O)O)c1ccc2c(c1)OCO2` (stereo not drawn), which INHIBITION is on record?
Its INHIBITION is 13.86%.

— ChEMBL document CHEMBL4513216, “Probing the Open Global Health Chemical Diversity Library for Multistage-Active Starting Points for Next-Generation Antimalarials” (ACS Infect Dis, 2020)
